Compound activity: PubChem BioAssay, National Center for Advancing Translational Sciences (NCATS)
Compounds with a hit are over-represented: about 12% of the library has one in this group of screens.
JMJD2A Tudor – inhibitors of human JMJD2A Tudor domain. hit rate 4.4% among 390,000. AlphaScreen JMJD2A-Tudor / H3K4me3 peptide binding. Potency, µM (top dose mostly 114 µM), inactives show at the top dose activity change, negative = inhibition, hits mostly inhibitors. AID 504339; further: on the % scale 0 is the no-effect control and ±100 the full control effect; nearly all actives have a fitted effect of over 50% in size
G9a inh – blocks human histone lysine methyltransferase G9a | Potency, µM (highest dose often 102 µM), without a hit: at the highest dose activity, negative = inhibition, most hits filed as inhibitors | hit rate 8.8% among 350,000 | Q96KQ7 | G9a H3K9 monomethylation, AlphaScreen, 2 h; further: on the % scale 0 is the no-effect control and ±100 the full control effect; nearly all actives have a fitted effect of over 75% in size
Target sequence (Q96KQ7 913-1193 limits assumed): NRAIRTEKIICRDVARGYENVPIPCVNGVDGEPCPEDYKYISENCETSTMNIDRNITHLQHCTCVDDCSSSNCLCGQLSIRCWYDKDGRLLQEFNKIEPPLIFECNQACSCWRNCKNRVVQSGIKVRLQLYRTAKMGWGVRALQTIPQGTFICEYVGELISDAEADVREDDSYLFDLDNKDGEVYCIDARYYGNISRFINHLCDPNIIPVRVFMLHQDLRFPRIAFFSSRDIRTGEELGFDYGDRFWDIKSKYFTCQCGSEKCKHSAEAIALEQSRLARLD
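Step 1: enzyme (final 20 nM) with compound, 15 min RT. Step 2: substrate peptide 500 nM and SAM 20 uM, 2 h RT. Step 3: anti-H3K9me1 antibody and AlphaScreen beads, 10 min, then plate read.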
BAZ2B block – blocks human BAZ2B; AlphaScreen BAZ2B-H3K14Ac peptide displacement; Potency, µM (doses to about 114 µM), inactives show at the top dose activity change, negative = inhibition, most hits filed as inhibitors; hit rate 4.4% among 360,000; AID 504333; further: on the % scale 0 is the no-effect control and ±100 the full control effect; nearly all actives have a fitted effect of over 60% in size
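Inhibition is scored as reduced AlphaScreen emission. The BAZ2B/b-H3(5-23)K14Ac complex (50 nM each) in PBS pH 7.4, 0.01% Tween-20 meets compound (up to 110 uM) for 30 min at RT before bead addition.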
Sfp inh – Sfp phosphopantetheinyl transferase inhibition. Q9F4F7. Biochemical Sfp PPTase activity, qHTS. Potency, µM, without a hit: largest response in the series, negative = inhibition, actives largely listed as inhibitors. hit rate 3.5% among 310,000;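 further: the enzyme is Sfp with the accession as filed and its product quenches rhodamine fluorescence; 0% = enzyme reaction without inhibitor and -100% = no enzyme wells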
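After 15 min at room temperature with compound, 15 nM Sfp received 5 uM rhodamine-CoA plus 12.5 uM BHQ-2-ybbR (50 mM Hepes pH 7.6, 10 mM MgCl2). Rate came from the fluorescence difference over 30 min, ex 525/em 598 nm.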
L3MBTL1 block – L3MBTL1 (human) inhibition | Potency, µM (highest dose often 57.1 µM), for inactives: at the top dose activity, negative = inhibition, hits mostly inhibitors | hit rate 0.66% among 230,000 | Q9Y468 | AlphaScreen L3MBTL1–H3K9me1 peptide binding; further: on the % scale 0 is the no-effect control and ±100 the full control effect; nearly all actives have a fitted effect of over 60% in size
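Read-out is AlphaScreen signal from streptavidin donor and nickel chelate acceptor beads (10 ug/mL final each) bridging L3MBTL1 (50 nM) and biotinylated K9-monomethylated H3(1-15) peptide (75 nM), after 30 min compound exposure at room temperature.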
HP1b binding inh – inhibitors of HP1-beta chromodomain binding to methylated histone tails; P83916; AlphaScreen HP1-beta / biotin-H3K9me3 peptide binding; Potency, µM (doses to about 114 µM), for the others: at the highest dose activity change, negative = inhibition, most hits filed as inhibitors; hit rate 0.56% among 390,000; AID 540317; further: nearly all actives have a fitted effect of over 70% in size
Target sequence (P83916 whole entry, looked up): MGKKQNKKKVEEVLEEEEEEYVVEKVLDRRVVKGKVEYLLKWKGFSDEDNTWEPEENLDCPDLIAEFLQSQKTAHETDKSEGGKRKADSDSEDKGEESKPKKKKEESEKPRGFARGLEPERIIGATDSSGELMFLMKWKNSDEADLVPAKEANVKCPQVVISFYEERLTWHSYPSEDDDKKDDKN
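HP1-beta protein (50 nM final) preincubated 30 min at room temperature with biotinylated H3(1-18)K9me3 peptide (50 nM) in PBS pH 7.4, 0.01% Tween-20, then compound added for 30 min. AlphaScreen streptavidin donor/nickel chelate acceptor beads (10 ug/mL final), 30 min dark, luminescence read.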
An asterisk follows results filed as active; ? = inconclusive; · = no result shown; [ ] = dose if it differs, or a comment. The call rests on the fitted dose curve; in most records, active means well fitted curve in the direction sought with a large enough effect; inconclusive means small, poorly fitted or top-dose-only effect, or another doubt; inactive means no such curve, though single readings can be large; an effect the other way counts as inactive or inconclusive. Potency means the concentration at half of the fitted maximal effect.

SMILES	JMJD2A Tudor	G9a inh	BAZ2B block	Sfp inh	L3MBTL1 block	HP1b binding inh
Cc1cc(NC(=O)c2c(-c3ccccc3Cl)noc2C)no1	-0.7%	-5.4%	15.3%	-5.9%	-2.7%	20.7%
O=C(CSc1nc(-c2ccccc2)ns1)N1CCOCC1	-14.5%	8.91µM*	-17.1%	39.8µM*	·	-14.7%
O=C(C1=C(O)C(=O)N(CCN2CCOCC2)C1c1cccc(O)c1)c1cc2ccccc2o1 (stereo unspecified)	?	50.1µM*	?	11.8%	·	1.8%
CCCC(C)c1nnc(NC(=O)C(=O)OCC)s1 (stereo unspecified)	17.8µM*	?	56.2µM*	20µM*	-8.0%[11.4 µM]	?
COc1ccc(/C=C2\SC(=S)N(CCC(=O)Nc3ccccc3C(=O)O)C2=O)cc1	?	70.8µM*	?	2.4%	·	?
C(=N\Nc1nc(-c2ccccc2)cs1)/c1cccs1	-34.2%	14.1µM*	?	8.91µM*	-12.8%	-23.6%
Cc1nc2oc(C(=O)c3ccc(Br)cc3)c(N)c2c2c1COC(C)(C)C2	2.9%	25.1µM*	3.1%	-7.4%	2.2%	29.8%
O=C1C=C(c2ccc(OC(F)(F)F)cc2)C[C@@H](c2ccc(Cl)cc2)C1	23.2%	-4.3%[2.33 µM]	0.8%	·	9.1%	59.0%
Cc1ccc(CN2CCNC(=O)C2CC(=O)N(C)C2CCOCC2)cc1 (stereo unspecified)	-7.5%	50.1µM*	2.7%	6.4%	·	40.0%
Cc1cc(C)n(-c2cc(O)c(-n3nc(C)cc3C)cc2O)n1	22.4µM*	28.2µM*	-16.4%	-6.3%	-5.7%	?
Cc1ccc(C(=O)Nc2sc3c(c2C(=O)NCc2ccco2)CCCC3)cc1	8.2%	36.4%[59 µM]	1.1%	7.3%	·	45.8%
CC[C@]1(O)C[C@@H]2CN(CCc3c([nH]c4ccccc34)[C@@](C(=O)OC)(c3cc4c(cc3OC)N(C)C3[C@]45CCN4CC=C[C@](CC)(C45)[C@@H](OC(C)=O)[C@]3(O)C(=O)OC)C2)C1 (stereo partly specified)	·	14.1µM*	·	17.3%	·	·
CC(=O)c1ccc(NC(=O)Cn2nc(C(F)(F)F)c3c2CCCC3)cc1	-19.2%	0.6%[59 µM]	-3.4%	·	·	15.9%
CC(=O)Nc1ccc(/C=N/Nc2nc3ccccc3[nH]2)cc1	-29.5%	-34.8%	-8.3%	10µM*	-4.2%	18.2%
CC(=O)c1ccc(NC(=S)Nc2ccc(N3CCOCC3)cc2)cc1	-5.8%	44.7µM*	-26.8%	?	-19.3%	-17.0%
O=C(CN1C(=O)c2ccccc2S1(=O)=O)Nc1cccc(S(=O)(=O)N2CCCCC2)c1	-26.4%	·	·	·	21.7%	12.2%
O=C1CCCCCN1Cc1nnc(SCc2nc3ccccc3s2)n1-c1ccccn1	-22.2%	50.1µM*	-21.8%	3.2%	-0.5%	38.3%
Cc1cccc(S(=O)(=O)c2cn(C)c3cc(N4CCN(c5ccccc5)CC4)c(F)cc3c2=O)c1	-15.5%	-5.4%[59 µM]	8.4%	·	·	41.8%
CCOc1ccc(S(=O)(=O)N2CCOCC2)cc1NS(=O)(=O)c1ccc(OC)c([N+](=O)[O-])c1	0.0%	-33.5%	8.2%	·	10.4%	35.3%
COc1ccc(N2CCN(C(c3cccs3)C(C)NS(=O)(=O)c3ccccc3)CC2)cc1 (stereo unspecified)	10µM*	?	25.1µM*	3.5%	?	-35.3%
Cc1ccccc1N(CC(=O)NCCSCc1ccco1)S(C)(=O)=O	-21.9%	?	0.6%	20µM*	-14.9%	17.6%
Oc1ccc(N=Nc2ccccc2)o1	-17.1%	39.8µM*	-15.8%	?	·	25.6%
CC(=O)Nc1nc(-c2ccccc2)c(-c2ccccc2)s1	-21.8%	·	·	·	·	25.4%
COc1ccc(-c2noc(CSc3nnc(C)n3-c3ccc(F)cc3)n2)cc1	-11.5%	-25.7%[59 µM]	-10.0%	·	·	22.6%
CC(C)NC(=O)c1nn(C)c2c1CS(=O)(=O)c1ccccc1-2	2.0%	9.5%[59 µM]	-1.4%	·	·	36.7%
SMILES	JMJD2A Tudor	G9a inh	BAZ2B block	Sfp inh	L3MBTL1 block	HP1b binding inh
O=C(NNc1nc2ccccc2s1)Nc1ccc(F)cc1	-18.9%	2.0%[59 µM]	-18.3%	100µM*	·	18.4%
Cc1ccccc1CS(=O)(=O)Cc1ccc(C(=O)NCc2ccccn2)o1	-16.5%	40.4%[0.501 µM]	50.1µM*	2.3%	-6.1%	40.2%
Cc1cc(=O)oc2c(C)c(OCC(=O)NCC3CCC(C(=O)O)CC3)ccc12 (stereo unspecified)	-16.3%	·	8.3%	6.7%	·	-7.8%
Cc1ccc(S(=O)(=O)N2CC(=O)NC(=O)C2)cc1	8.5%	-5.2%[59 µM]	-10.6%	6.1%	·	17.1%
C=Cc1ccc(Cn2c(C)c(CNCc3cccc(Br)c3)c(C(=O)O)c2C)cc1	-33.2%	2.8%[59 µM]	?	·	·	-7.0%
NC(=O)CC(NC(=O)Cc1ccc(Br)cc1)c1ccc(NCCN2CCCCC2)c([N+](=O)[O-])c1 (stereo unspecified)	-5.0%	·	50.1µM*	17.9%	-7.4%	21.2%
COc1cc(C(=O)Nc2ccccc2-c2nc(-c3ccccc3)no2)cc(OC)c1OC	-18.5%	-19.9%[59 µM]	-8.2%	·	·	11.1%
COc1ccc(CN(C)C(=O)Cn2ccsc2=N)cc1OC	-14.4%	7.3%	3.2%	14.2%	·	15.7%
CCCC(C)c1nnc(NC(=O)C2CCCO2)s1 (stereo unspecified)	-12.5%	?	-1.4%	12.6µM*	-6.2%[11.4 µM]	-21.1%
COc1ccc(C(C)=O)cc1CSc1nnc(Nc2ccccc2)s1	-24.7%	-18.4%[59 µM]	0.3%	-6.1%	0.9%	26.3%
O=C(NC1CCCCC1)C(Cc1ccccc1)NS(=O)(=O)c1cccs1 (stereo unspecified)	-15.1%	-1.5%	-3.4%	6.8%	·	18.6%
NC(=O)c1cc(S(=O)(=O)N2CCOCC2)cs1	-9.5%	·	-32.9%	8.5%	·	19.0%[57 µM]
COCCCNC(=S)NNC(=S)Nc1ccccc1	1.58µM*	·	-4.3%	44.7µM*	1.4%	-17.7%
